In ChEMBL document CHEMBL3988442, “University of Dundee, Small-Polar-MMV Screening Library” (2021) one finds Percent Effect data, which are given here for eight compounds.

Common to all, as to set-up: scale not given: direction of the effect not stated beside the values
The target in assay [1] is Protein translocase subunit SecA (Escherichia coli (strain K12)) (UniProt P10408). Description: Assay to Identify E. coli SecA ATPase Inhibitors. It counts as functional. To be noted: 30 µM.
Assay [2] has as its target T1, Ubiquitin-activating enzyme e1, putative (Leishmania donovani (strain BPK282A1)) (UniProt E9BSI1).
T1 sequence (whole entry): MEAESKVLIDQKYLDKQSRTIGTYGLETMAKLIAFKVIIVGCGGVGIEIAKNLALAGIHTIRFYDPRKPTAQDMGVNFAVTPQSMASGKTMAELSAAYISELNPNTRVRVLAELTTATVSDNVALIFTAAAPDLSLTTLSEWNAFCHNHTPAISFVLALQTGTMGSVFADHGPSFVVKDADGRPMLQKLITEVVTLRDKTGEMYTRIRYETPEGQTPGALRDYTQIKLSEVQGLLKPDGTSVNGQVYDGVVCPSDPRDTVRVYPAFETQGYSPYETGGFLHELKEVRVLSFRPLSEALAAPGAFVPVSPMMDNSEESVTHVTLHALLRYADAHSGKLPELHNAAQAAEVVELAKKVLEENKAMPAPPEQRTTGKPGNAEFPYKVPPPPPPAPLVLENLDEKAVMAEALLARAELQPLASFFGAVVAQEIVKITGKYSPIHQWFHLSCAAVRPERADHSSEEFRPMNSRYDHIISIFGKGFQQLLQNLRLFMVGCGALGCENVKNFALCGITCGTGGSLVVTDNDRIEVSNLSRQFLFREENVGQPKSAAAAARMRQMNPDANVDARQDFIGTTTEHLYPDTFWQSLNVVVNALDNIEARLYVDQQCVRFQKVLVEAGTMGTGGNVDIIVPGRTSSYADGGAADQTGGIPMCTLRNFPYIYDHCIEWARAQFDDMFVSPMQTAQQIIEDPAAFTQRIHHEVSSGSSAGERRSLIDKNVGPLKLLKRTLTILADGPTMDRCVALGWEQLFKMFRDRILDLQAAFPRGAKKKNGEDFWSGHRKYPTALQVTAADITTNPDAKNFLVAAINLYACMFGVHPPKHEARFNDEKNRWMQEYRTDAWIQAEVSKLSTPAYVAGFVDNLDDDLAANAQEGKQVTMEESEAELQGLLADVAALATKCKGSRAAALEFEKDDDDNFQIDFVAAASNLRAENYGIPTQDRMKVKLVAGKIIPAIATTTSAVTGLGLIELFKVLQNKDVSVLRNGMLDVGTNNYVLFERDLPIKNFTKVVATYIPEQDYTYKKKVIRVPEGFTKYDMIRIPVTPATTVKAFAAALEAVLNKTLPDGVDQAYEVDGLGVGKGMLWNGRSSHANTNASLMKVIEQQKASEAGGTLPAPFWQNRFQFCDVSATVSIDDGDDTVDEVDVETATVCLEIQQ
The assay can be described thus: Leishmania donovani Ubiquitin Activating Enzyme (LdE1). The conditions noted are these: 30 µM. It counts as functional.

Assay [3] deals with AMP-activated protein kinase, AMPK (Homo sapiens) (UniProt P54646+O43741+P54619+Q9UGJ0+Q9Y478+Q13131+Q9UGI9). Description: AMP-dependent Kinase enzyme assay. An in vitro enzyme assay that detects ADP turnover that is directly proportional to AMPK activity. This uses naive AMPK that is activated during the assay with MK-8722. It counts as functional. To be noted: 30 µM.
For assay [4], the target named is Sialic acid-binding Ig-like lectin 9 (Homo sapiens) (UniProt Q9Y336). The assay can be described thus: Hs-Siglec9 ALPHAscreen SOP 20170721. The conditions noted are these: 10 µM.
For assay [5], the system named is Trypanosoma cruzi. The assay can be described thus: Trypanosoma cruzi phosphomannomutase and mannose-1-phosphate guanylyltransferase assay. It counts as functional. The conditions noted are these: 10 µM.
Assay [6] addresses T2, Arginase-2, mitochondrial (Homo sapiens) (UniProt P78540).
T2 sequence (whole entry): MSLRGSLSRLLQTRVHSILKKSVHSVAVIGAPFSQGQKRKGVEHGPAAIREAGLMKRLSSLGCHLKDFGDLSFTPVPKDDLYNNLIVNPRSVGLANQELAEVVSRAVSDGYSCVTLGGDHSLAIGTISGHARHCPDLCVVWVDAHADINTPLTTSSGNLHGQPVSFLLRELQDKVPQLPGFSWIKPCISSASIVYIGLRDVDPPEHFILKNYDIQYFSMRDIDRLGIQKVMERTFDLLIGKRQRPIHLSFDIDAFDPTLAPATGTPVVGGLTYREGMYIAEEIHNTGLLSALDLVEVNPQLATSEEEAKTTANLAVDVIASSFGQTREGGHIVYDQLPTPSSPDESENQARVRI
Description: in vitro enzyme assay to detect the production of urea directly proportional to the activity of Arginase II. Further: in the data most compounds retested in dose-response had high values. The conditions noted are these: 33.3 µM. It counts as functional.

Assay [7] addresses T3, Proteasome subunit beta (Trypanosoma cruzi) (UniProt O96673).
T3 sequence (whole entry): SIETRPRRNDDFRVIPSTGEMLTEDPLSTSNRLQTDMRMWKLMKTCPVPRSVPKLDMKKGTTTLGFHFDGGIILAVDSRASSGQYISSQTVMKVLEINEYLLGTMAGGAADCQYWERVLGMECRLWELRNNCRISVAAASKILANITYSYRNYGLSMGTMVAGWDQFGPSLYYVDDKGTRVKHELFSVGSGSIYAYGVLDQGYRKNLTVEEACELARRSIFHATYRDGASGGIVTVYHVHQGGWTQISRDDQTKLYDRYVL
The assay can be described thus: Trypanosoma cruzi proteasome chymotrypsin-like activity (TcProtChymo) assay. Further: in the data most compounds retested in dose-response had high values. The assay is classed as functional. The conditions noted are these: 9.37 µM.

The species named for assay [8] is Homo sapiens. Description: To identify inhibition of the IFN signalling (Jak-Stat) pathway via expression of an eGFP reporter gene under the control of an IFN-stimulated response element (ISRE) containing MxA promoter. The conditions noted are these: 30 µM. The assay is classed as functional. In general terms: In a reporter assay the amount or activity of a reporter protein is the signal.

The target of assay [9] is T4, Tyrosyl-tRNA synthetase, putative (Trypanosoma cruzi (strain CL Brener)) (UniProt Q4DSP6).
T4 sequence (whole entry): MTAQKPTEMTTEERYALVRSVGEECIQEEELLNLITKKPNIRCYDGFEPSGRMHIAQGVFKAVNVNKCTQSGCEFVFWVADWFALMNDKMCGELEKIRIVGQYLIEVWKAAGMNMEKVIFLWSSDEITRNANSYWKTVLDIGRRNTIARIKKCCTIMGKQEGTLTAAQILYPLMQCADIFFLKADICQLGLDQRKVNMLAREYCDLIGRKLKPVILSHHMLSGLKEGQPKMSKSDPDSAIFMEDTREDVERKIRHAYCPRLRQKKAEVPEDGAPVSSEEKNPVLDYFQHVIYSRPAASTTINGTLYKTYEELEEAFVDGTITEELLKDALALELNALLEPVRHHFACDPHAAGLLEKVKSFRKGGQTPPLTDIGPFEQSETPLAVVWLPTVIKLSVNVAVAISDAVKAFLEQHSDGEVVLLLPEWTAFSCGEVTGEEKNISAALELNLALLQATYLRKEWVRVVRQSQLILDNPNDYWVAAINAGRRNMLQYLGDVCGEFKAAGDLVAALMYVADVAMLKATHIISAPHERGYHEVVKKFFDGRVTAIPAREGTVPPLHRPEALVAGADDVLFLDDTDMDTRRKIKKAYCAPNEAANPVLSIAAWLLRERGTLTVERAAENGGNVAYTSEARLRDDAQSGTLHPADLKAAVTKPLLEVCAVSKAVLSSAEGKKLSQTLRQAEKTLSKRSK
Description: Trypanosoma cruzi tyrosyl tRNA synthetase (TcYRS) _High Tyrosine SOP. Further: in the data most compounds retested in dose-response had high values. It counts as functional. To be noted: 30 µM.

Assay [10] concerns the target T4, Tyrosyl-tRNA synthetase, putative (Trypanosoma cruzi (strain CL Brener)). Description: Trypanosoma cruzi tyrosyl tRNA synthetase (TcYRS) SOP. The assay is classed as functional. The conditions noted are these: 30 µM.
For assay [11], the target named is Chromo domain-containing protein 1 (Saccharomyces cerevisiae (strain ATCC 204508 / S288c) (Baker's yeast)) (UniProt P32657). Description: ScCHD-1 Enzyme Inhibition Assay. Further: in the data most compounds retested in dose-response had high values. The assay is classed as functional. To be noted: 30 µM.

For some of these results: Results with a measured potency or affinity are listed apart.

Chain of Protein translocase subunit SecA (Escherichia coli (strain K12)) (P10408 whole entry): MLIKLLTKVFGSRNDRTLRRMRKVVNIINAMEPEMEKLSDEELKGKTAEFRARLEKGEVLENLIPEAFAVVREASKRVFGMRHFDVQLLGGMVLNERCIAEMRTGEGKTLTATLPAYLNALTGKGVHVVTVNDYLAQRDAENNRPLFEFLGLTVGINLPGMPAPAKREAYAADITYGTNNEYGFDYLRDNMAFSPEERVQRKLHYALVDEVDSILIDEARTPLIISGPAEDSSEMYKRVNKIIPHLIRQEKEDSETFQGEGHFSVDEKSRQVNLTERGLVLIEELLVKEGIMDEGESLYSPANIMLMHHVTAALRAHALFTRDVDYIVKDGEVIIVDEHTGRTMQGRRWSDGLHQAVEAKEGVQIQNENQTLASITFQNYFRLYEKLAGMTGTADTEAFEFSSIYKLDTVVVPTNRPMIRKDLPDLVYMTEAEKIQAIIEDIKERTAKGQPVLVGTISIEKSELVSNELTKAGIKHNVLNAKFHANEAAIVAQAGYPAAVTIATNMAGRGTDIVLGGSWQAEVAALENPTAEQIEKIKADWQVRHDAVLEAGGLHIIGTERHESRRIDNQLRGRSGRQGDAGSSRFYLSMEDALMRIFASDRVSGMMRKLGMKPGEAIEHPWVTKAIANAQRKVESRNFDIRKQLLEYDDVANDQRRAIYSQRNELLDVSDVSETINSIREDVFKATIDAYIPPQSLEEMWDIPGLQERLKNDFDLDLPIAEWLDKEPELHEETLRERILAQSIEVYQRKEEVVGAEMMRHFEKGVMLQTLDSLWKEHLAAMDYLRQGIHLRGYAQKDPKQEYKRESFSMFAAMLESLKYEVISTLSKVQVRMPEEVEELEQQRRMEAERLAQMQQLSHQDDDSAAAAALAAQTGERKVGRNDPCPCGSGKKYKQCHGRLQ
Chain of Chromo domain-containing protein 1 (Saccharomyces cerevisiae (strain ATCC 204508 / S288c) (Baker's yeast)) (P32657 whole entry, the tested form may be a part): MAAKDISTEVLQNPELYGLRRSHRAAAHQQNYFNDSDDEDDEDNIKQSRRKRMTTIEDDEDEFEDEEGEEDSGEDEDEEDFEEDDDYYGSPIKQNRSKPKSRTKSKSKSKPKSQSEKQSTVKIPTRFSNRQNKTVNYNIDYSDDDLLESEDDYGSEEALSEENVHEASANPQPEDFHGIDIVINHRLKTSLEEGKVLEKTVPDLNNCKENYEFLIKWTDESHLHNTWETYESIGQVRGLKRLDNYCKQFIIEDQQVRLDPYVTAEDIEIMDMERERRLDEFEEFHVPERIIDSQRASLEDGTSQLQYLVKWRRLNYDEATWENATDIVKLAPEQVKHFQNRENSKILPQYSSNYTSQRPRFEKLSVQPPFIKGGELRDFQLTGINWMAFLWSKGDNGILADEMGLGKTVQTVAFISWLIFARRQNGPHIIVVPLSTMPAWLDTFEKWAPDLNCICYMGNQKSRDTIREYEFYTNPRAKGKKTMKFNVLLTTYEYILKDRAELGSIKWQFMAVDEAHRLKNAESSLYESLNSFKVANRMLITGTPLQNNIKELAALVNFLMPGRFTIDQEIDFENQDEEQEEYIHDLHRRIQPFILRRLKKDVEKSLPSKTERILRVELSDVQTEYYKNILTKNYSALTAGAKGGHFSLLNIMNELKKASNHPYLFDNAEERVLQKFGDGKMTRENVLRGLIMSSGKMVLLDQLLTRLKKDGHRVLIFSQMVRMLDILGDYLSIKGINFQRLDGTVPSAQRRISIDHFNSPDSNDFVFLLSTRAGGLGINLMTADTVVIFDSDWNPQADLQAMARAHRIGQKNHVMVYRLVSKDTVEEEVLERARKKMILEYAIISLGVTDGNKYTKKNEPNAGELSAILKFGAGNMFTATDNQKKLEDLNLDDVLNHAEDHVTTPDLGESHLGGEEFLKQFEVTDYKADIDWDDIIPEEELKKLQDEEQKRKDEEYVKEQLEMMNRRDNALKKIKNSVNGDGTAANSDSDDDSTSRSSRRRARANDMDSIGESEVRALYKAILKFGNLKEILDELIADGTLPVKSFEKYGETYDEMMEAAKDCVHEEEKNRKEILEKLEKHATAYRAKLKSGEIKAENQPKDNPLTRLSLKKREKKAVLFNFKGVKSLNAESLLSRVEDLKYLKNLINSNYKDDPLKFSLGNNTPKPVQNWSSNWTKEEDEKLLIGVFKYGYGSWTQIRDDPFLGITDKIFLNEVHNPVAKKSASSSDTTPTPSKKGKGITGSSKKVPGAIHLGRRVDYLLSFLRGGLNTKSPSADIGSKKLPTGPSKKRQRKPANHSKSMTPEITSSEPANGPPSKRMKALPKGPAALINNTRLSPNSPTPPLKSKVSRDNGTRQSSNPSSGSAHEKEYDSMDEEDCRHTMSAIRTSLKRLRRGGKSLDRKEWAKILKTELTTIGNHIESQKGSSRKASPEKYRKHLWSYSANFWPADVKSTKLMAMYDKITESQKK
Chain of Sialic acid-binding Ig-like lectin 9 (Homo sapiens) (Q9Y336 whole entry): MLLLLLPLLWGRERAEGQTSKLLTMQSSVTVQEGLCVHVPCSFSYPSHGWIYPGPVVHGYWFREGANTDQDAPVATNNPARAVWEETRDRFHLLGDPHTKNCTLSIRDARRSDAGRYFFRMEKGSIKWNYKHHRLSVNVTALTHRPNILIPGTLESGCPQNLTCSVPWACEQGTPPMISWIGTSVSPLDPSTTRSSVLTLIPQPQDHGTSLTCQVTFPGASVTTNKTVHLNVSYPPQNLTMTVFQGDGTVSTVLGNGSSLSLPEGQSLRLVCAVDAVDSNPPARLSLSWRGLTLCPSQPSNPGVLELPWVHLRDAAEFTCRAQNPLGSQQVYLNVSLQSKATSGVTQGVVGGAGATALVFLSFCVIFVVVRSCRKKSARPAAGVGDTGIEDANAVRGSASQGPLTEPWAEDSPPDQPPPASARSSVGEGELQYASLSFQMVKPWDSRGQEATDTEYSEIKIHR

For the compound `c1csc(CN2C[C@@H]3OCCN(CC4CCCO4)[C@@H]3C2)c1` (stereo partly drawn), the Percent Effect is -3.09% in assay [1]; 5.48% in [2]; -0.633% in assay [3]; 5.1% in assay [4]; -1.39% in [5]; -1.2% in assay [6]. In addition, the Percent Effect in [7] is 10.2%; in assay [8] it was 4.94%; in [9], 5.21%; in assay [10], 16.1%; in assay [11] it was 1.15%.

Regarding `O=C(CN(Cc1cccnc1)CC1CCCO1)Nc1ccc(F)cc1` (stereo not drawn), the Percent Effect was -3.61% in [1]; 2.74% in assay [2]; 1.19% in [3]; 0.415% in assay [4]; -2.35% in [5]; -1.82% in assay [6]. Besides, the Percent Effect in assay [7] stood at 10.3%; in [8], 5.96%; in [9], 0%; in assay [10], 0%; in assay [11], 0.815%.

In the case of `Cc1ccc(-c2cc(N)c(=O)n(CC(=O)NCC3CCCCC3)n2)s1`, the Percent Effect was -3.51% in assay [1]; 9.46% in [2]; 11.8% in assay [3]; -4.16% in assay [4]; -6.13% in assay [5]; -2.09% in assay [6]. Also, the Percent Effect in assay [7] is 12.3%; in assay [8], 9.89%; in [9] it was -6.45%; in [10], 3.9%; in assay [11], -4.23%.

For `CN(C)C(=O)N1CCc2c(CNc3ncccn3)cncc2C1`, the Percent Effect in assay [1] is -2.85%; in [2], 0%; in assay [3] it was -1%; in assay [4] it was 7.13%; in assay [5] it was 1.35%; in assay [6], -23.8%. Moreover, the Percent Effect was 1.88% in assay [7]; -4.02% in assay [8]; 6.25% in assay [9]; 7.5% in assay [10]; -2.6% in [11].

Consider `C[C@@H]1CN(C2(C(=O)N3CCOCC3)Cc3ccccc3C2)C[C@H](C)O1`, for which the Percent Effect in assay [1] is -4.17%; in assay [2], -37.5%; in assay [3], -3.25%; in [4] it was 0.729%; in assay [5] it was 0.875%; in assay [6], 1.77%. Besides, the Percent Effect in assay [7] is 8.6%; in assay [8] it was -18.6%; in assay [9], 5.26%; in assay [10] it was 7.69%; in assay [11], -3.31%.

Take `Clc1ccccc1C1(c2ccnc(-c3ccncc3)n2)CCNCC1`: the Percent Effect in [1] was -0.572%; in [2], 7.79%; in [3], 3.38%; in [4], 10.4%; in [5], -2.26%; in assay [6], -8.28%. For the same compound, the Percent Effect in [7] amounted to 17%; in assay [8], 16.3%; in assay [9], 6.45%; in [10], 13.6%; in assay [11], 2.54%.

On to `CCCc1n[nH]c(C2CN(CCn3cccn3)CCO2)n1` (stereo not drawn), for which the Percent Effect in assay [1] is -6.25%; in [2], -4.17%; in assay [3], -1.07%; in assay [4], -3.33%; in assay [5] it was 2.04%; in [6] it was 2.21%. The Percent Effect in assay [7] is 11.9%; in assay [8], -12.6%; in assay [9] it was 2.1%; in assay [10] it was 0%; in assay [11], -1.2%.

As to `CS(=O)(=O)N1CCN(CC(O)COc2ccc(F)cc2)CC1` (stereo not drawn), the Percent Effect in assay [1] was -0.431%; in [2], 10.4%; in assay [3] it was 2.55%; in assay [4] it was -2.66%; in assay [5], -4.02%; in assay [6], 0.632%. In addition, the Percent Effect in assay [7] was 11.4%; in assay [8] it was 26.8%; in [9], 2.86%; in assay [10] it was 21.2%; in [11], -16.1%.
